# Results published in paper PMC4336329 (PLoS ONE, 2015).
# The whole screen tested about 310,000 compounds, of which about 14,000 (4.5%) showed an effect of 50% or more. Effects have a minus sign here. This is one part of a sample in which strong results are shown more often than they occur.
# Molecular target: human ether-à-go-go-related gene (hERG) potassium channel (human, UniProt Q12809)
# Assay: primary screen, population patch clamp on CHO cells stably expressing hERG; higher = less effect of the substance
# 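Also: peak tail current of the secondary pulse compared with the same well before compound.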
# human ether-à-go-go-related gene (hERG) potassium channel, sequence (Q12809 whole entry, looked up): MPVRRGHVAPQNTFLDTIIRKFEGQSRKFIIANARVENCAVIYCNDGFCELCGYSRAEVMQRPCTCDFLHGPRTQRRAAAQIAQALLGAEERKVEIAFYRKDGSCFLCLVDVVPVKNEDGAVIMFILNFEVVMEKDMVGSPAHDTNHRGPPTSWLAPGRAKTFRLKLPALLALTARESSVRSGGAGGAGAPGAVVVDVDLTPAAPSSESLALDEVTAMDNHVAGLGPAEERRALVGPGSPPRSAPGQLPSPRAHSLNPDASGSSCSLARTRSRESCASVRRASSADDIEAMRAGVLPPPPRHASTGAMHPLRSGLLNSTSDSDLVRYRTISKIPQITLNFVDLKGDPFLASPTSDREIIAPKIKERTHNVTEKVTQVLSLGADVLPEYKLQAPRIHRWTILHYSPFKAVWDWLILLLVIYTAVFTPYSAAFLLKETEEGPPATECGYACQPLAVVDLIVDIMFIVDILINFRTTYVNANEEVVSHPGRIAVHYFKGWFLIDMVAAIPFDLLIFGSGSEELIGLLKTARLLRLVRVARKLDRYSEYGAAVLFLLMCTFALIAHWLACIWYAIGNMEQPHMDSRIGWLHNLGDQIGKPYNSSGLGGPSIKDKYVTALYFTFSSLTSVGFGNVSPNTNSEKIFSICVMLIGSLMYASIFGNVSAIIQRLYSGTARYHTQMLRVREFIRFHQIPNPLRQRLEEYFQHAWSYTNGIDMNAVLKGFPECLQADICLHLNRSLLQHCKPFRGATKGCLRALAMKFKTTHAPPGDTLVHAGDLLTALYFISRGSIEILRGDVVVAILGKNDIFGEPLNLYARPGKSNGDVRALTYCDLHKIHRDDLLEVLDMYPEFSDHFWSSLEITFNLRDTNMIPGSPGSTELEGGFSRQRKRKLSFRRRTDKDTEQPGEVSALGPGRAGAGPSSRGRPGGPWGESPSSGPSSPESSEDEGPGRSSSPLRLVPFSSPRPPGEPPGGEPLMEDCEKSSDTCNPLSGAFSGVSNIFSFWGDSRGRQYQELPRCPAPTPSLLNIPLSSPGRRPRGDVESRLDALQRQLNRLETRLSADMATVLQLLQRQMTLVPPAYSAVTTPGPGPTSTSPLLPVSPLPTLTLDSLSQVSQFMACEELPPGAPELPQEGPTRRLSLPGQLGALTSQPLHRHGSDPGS
row,SMILES,"hERG current change (%, negative = inhibition) at 10uM"
1,O=S1(=O)CCN=C2SC3=C(CCCC3)N21,1.25%
2,CN(C)/C=C\C(=C/C(=O)C(F)(F)F)Nc1ccccc1Oc1ccccc1,-24.4%
3,COc1ccc(S(=O)(=O)Nc2nc3ccccc3nc2NCC2CCCO2)cc1 (stereo not shown),5.29%
4,O=C(NC(=S)NNC(=O)c1ccccc1O)c1cccc([N+](=O)[O-])c1,26.2%
5,COc1cc2[nH]c3c(=O)n(CCN(C(C)C)C(C)C)cnc3c2cc1OC,-13.3%
6,Cc1ccc(NC(=O)C2CCN(C(=O)[C@@H]3Cc4ccccc4CN3)CC2)c(C)c1,-41.4%
7,O=C1CSC(c2ccc(Cl)c(Cl)c2)N1c1nccs1 (stereo not shown),-1.93%
8,Cn1nc(C(F)(F)F)c(-c2cccc(C(F)(F)F)c2)c1NC(=O)c1cccnc1,-6.76%
9,Cc1ccc(C(=O)n2cnnc2N)cc1C,-0.0756%
10,COc1ccc(C)cc1Nc1n[n+](-c2ccccc2)c(-c2cc(OC)c(OC)cc2Br)s1.[Cl-],-48.9%
11,O=C(O)c1cc(-c2ccccc2)nn1CC1CC(c2cccc([N+](=O)[O-])c2)=NO1 (stereo not shown),19.1%
12,O=S(=O)(Nc1cc(S(=O)(=O)N2CCOCC2)ccc1N1CCCC1)c1cccs1,-4.49%
13,CCC(=O)c1ccc(N2CCN(C(=O)c3ccccc3)CC2)c(F)c1,-70.1%
14,CCOC(=O)CSc1nc2c(c(=O)n1-c1ccc(OC)cc1)SCC2,-9.55%
15,O=C(NCCCN1CCOCC1)c1ccc(CSCc2cccc(Cl)c2)o1,-64.4%
16,CC1(C)C(N(O)C(=O)Nc2ccc(Cl)cc2)N(c2ccc(Cl)cc2)C(=O)N1CC(=O)NN (stereo not shown),-14.6%
17,COc1ccc(S(=O)(=O)NCC(c2ccc(F)cc2)N2CCN(C)CC2)cc1 (stereo not shown),-36.4%
18,O=C(CSc1nc(-c2ccc(F)cc2)cc(C(F)(F)F)n1)NCc1ccco1,10.2%
19,CCN(CC)C(=O)CSc1ncnc2c1cnn2-c1ccccc1,-14.2%
20,COc1ccccc1NC(=O)c1cc2c(CO)cnc(C)c2oc1=Nc1ccc(OC)c(OC)c1,13.3%
21,COc1cc(CN(C)Cc2nc3cc(C(F)(F)F)ccc3c(=O)[nH]2)ccc1OC(F)F,-66.5%
22,O=C(CCC1N=C2c3ccccc3N=C(SCc3ccc(Cl)cc3)N2C1=O)NCc1ccco1 (stereo not shown),-52%

row,SMILES,"hERG current change (%, negative = inhibition) at 10uM"
1,C(=N\Nc1nc(N2CCOCC2)nc(N2CCOCC2)n1)/c1cccnc1,-12.1%
2,COc1ccc(CNC(=O)C2=CC(c3ccc(C)cc3)=NS(=O)(=O)N2C)cc1,-9.69%
3,O=C(CSc1nnc(-c2cccs2)n1-c1ccccc1)Nc1ccccc1,-44.3%
4,CC(=O)N/C(=C\c1ccc(F)cc1)C(=O)N(C)C,14.2%
5,O=C(c1ccc2nc3ccc(Cl)cc3c(=O)n2c1)N1CCC2(CC1)OCCO2,-40.3%
6,CSCCC(NC(=O)c1ccccc1Cl)C(=O)N1CCN(C(C)=O)CC1 (stereo not shown),-26.9%
7,O=C(O)CCC(NC(=O)c1cncc(O)c1)C(=O)O (stereo not shown),-4.94%
8,Cc1cc(C)c(NC(=O)C2CCN(C(=O)c3ccco3)CC2)c(C)c1,19.9%
9,O=C(NCc1cccnc1)c1cc(Sc2ccc(F)cc2F)nc2ccccc12,-55.3%
10,COc1ccc(-c2cc(-c3ccccc3)no2)cc1,9.77%
11,Cc1ccc(C(=O)N/C(=C\c2ccc(-c3cccc([N+](=O)[O-])c3)o2)C(=O)NC(C)(C)C)cc1,1.94%
12,Cc1nnc(SCc2ccc(Cl)cc2)n1CC1CCCO1 (stereo not shown),-3.26%
13,NC(=O)N/N=C/c1cn(-c2ccccc2)nc1-c1ccccc1,-6.63%
14,CC1CCCN(CC(=O)N2c3ccccc3Sc3ccccc32)C1 (stereo not shown),1.98%
15,CCOC(=O)c1c(CN(CC)CC)n(C)c2cc(Br)c(O)cc12.Cl,-73.6%
16,COc1ccc(N2CCN(S(=O)(=O)c3ccc4c(c3)NC(=O)CC(=O)N4)CC2)cc1,13.2%
17,COc1ccccc1CCC(=O)Nc1ncc(C)s1,16.3%
18,CC(NCc1ccc(Cl)c(Cl)c1)C(O)c1ccccc1.Cl (stereo not shown),-0.311%
19,CCc1ccc2nc(N(CCCN(C)C)C(=O)c3ccc4c(c3)OCCO4)sc2c1.Cl,-48.3%
20,CCN(CC)CCCn1c2c(c(SCC(=O)Nc3nc4ccccc4s3)nc1=O)CCC2,-71.2%
21,CSc1ccc(/C=N\NC(=O)CNc2ccc(C)cc2)cc1,-2.08%
22,COc1ccc2[nH]c(=O)c(CN(CCCN(C)C)C(=O)Nc3ccc(F)cc3)cc2c1,-65.7%

row,SMILES,"hERG current change (%, negative = inhibition) at 10uM"
1,CN(CC(=O)OCC(N)=O)S(=O)(=O)c1ccc(Cl)cc1,33.6%
2,COc1ccc(NC(=O)C(c2ccccc2)N(C)C(=O)c2cnccn2)cc1 (stereo not shown),1.47%
3,O=C(CSc1nnc(Cc2ccccc2)o1)Nc1ccc2c(c1)OCO2,10.5%
4,COc1ccc(C(=O)N/C(=C\c2ccc3c(c2)OCO3)C(=O)Nc2ccc(C(=O)O)cc2)cc1,17.8%
5,Cc1ccc(C)c(N2CCN(C(=O)CCCCn3c(=O)[nH]c4ccccc4c3=O)CC2)c1,-25.2%
6,O=c1[nH]c2ccc(Br)cc2c(-c2ccccc2)c1N1CCOCC1,7.5%
7,O=S(=O)(Cc1ccccc1)NCC1CCCN(Cc2cccc3nonc23)C1 (stereo not shown),-12.2%
8,O=S(=O)(Nc1ccc(N2CCOCC2)cc1)c1ccc2ccccc2c1,3.3%
9,COc1ccc(C2c3ccc4ccccc4c3Oc3ncn4nc(Cc5ccccc5)nc4c32)cc1OC (stereo not shown),13.2%
10,Cn1c2ccccc2c2cc(C(=O)NNS(=O)(=O)c3ccc(F)cc3)sc21,-5.97%
11,COc1ccc(-c2nnc(OC)c3ccccc23)cc1,-7.99%
12,Nc1nn(S(=O)(=O)c2ccccc2)cc1-c1ccc([N+](=O)[O-])cc1,-9.96%
13,Cc1ccc(CN2CCC(c3cc(-c4ccc(Cl)cc4)n[nH]3)CC2)cc1,-78.8%
14,Cc1ccc(N2C(=O)C3C4CC(=O)C(c5ccccc54)C3C2=O)cc1 (stereo not shown),2.69%
15,COc1ccc(CN2CCC(Oc3ccc(C(=O)N4CCCCC4)cc3)CC2)cc1C,-45.7%
16,Cc1cccc(C)c1NC(=O)CCc1nnc2ccc(N3CCCC3)nn12,10.3%
17,CN1CCc2c(C#N)c(N3CCCCC3)nc(NCc3ccccc3)c2C1,-2.02%
18,O=c1[nH]c(=O)n(Cc2ccco2)c(O)c1C=NCCCn1ccnc1,16.3%
19,CCn1c(CC(=O)Nc2ccccc2F)nnc1SCC(=O)N1CCN(c2ccccc2)CC1,1.15%
20,CCN(CC(=O)NCc1ccc(F)cc1)C(=O)/C=C/c1cccs1,-40.9%
21,Cc1ccc2nc(N(CCN(C)C)C(=O)c3ccc4ccccc4c3)sc2c1.Cl,15.9%
22,CC1CCCC/C1=N/Nc1ccc([N+](=O)[O-])cc1[N+](=O)[O-] (stereo not shown),-1.11%

row,SMILES,"hERG current change (%, negative = inhibition) at 10uM"
1,O=C(O)C(=O)O.c1ccc(-c2ccccc2OCCCCN2CCCCCC2)cc1,-77.5%
2,COc1ccccc1-n1c(SCC(=O)NC2CC2)nc2ccccc2c1=O,-23.1%
3,Cc1ccc(-c2cn3nc(C)c(C)nc3n2)cc1,-6.47%
4,CCOc1ccccc1NC(=O)COC(=O)CC(NC(N)=O)c1ccc(Cl)cc1 (stereo not shown),-68.4%
5,Cc1ccc(-n2c(C)cc(/C=C3/C(=O)NC(=O)N(C)C3=O)c2C)cc1,15.2%
6,COc1ccc(C(Sc2ccccc2)c2ccccc2)cc1OC (stereo not shown),7.26%
7,Cc1ccccc1NC(=O)NC1(C(=O)N2CCCC2)CCCCC1,9.33%
8,Cc1cccc(-n2ncc3c(=O)[nH]c(SCC(=O)NCCC4=CCCCC4)nc32)c1,10.9%
9,CC(C)CC(=O)N1CCN(S(=O)(=O)c2ccccc2)CC1,0.444%
10,CCCn1c2ccccc2c2cnn(CC(=O)N(CC)CC)c(=O)c21,-2.37%
11,CN1CCN(C(=S)c2ccc(Br)cc2)CC1,-35.9%
12,COc1cc(CNCCc2ccc(S(N)(=O)=O)cc2)ccc1OCc1ccc(Cl)cc1.Cl,-31.8%
13,CC(C)C(=O)N1CCN(c2ccccc2NC(=O)COc2ccc(C3CCCCC3)cc2)CC1,-4.96%
14,O=C(Cn1ncc2c3ccccc3n(Cc3ccccc3)c2c1=O)NCCN1CCOCC1,-57%
15,CC(C)n1c(N2CCN(C(=O)NCc3ccccc3)CC2)nc2ccccc21,-59.2%
16,c1ccc(CCCCN2C(Nc3ccccc3)=NC[C@@H]2Cc2ccccc2)cc1,-71.5%
17,COC(=O)C1=C(c2c(C)noc2C)C[C@@H]2CC[C@H]1N2C(=O)N1CCCCC1,17.1%
18,Cc1ccc(C(=O)OCC(=O)Nc2cccc(S(=O)(=O)N3CCCCC3)c2)o1,6.02%
19,O=C(/C=C/c1cccs1)Nc1nccs1,15.8%
